# Results published in PubChem BioAssay (EPA / NIEHS).
# Results filed as inconclusive are left out. The source made the active and inactive calls. Rule for the calls: active = hit-call score of the fitted dose curve at least 0.9, where 1 is the maximum; inconclusive = response in the unintended direction; inactive = score below 0.9.
# Read-out: Cytochrome P450 2C19 (Homo sapiens) (UniProt P33261)
# Assay: CLD_CYP2C19_24hr: CellzDirect (CLD) Gene Expression Assay for xenobiotic metabolism (CYP2C19) at 24 hours (AID 2283687);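 note: activity means mRNA induction above DMSO vehicle baseline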
# Experimental: CLD_24hr is a cell-based, multiplexed-readout assay that uses hepatocyte, a human liver primary cell, with measurements taken at 24 hours after chemical dosing in a 96-well plate.CLD_CYP2C19_24hr is one of 16 assay component(s) measured or calculated from the CLD_24hr assay. It is designed to make measurements of mRNA induction, a form of inducible reporter, as detected with chemiluminescence signals by Quantitative Nuclease Protection Assay (qNPA) technology.Data from the assay component CLD_CYP2C19_24hr was analyzed at the endpoint, CLD_CYP2C19_24hr, in the positive analysis fitting direction relative to DMSO as the negative control and baseline of activity. Using a type of inducible reporter, gain-of-signal activity can be used to understand changes in the reporter gene as they relate to the gene CYP2C19. Furthermore, this assay endpoint can be referred to as a primary readout. To generalize the intended target to other relatable targets, this assay endpoint is annotated to the cyp intended target family, where subfamily is xenobiotic metabolism.
# Human hepatocyte cultures were treated daily for two consecutive days with fresh dosing solutions containing appropriate concentrations of the 320 ToxCast chemicals (chemical identities were blinded to CellzDirect and other ToxCast collaborators), vehicle control (0.2% DMSO), and positive control inducers as summarized in Table 1. Due to the large number of treatment groups and chemicals examined, the ToxCast chemicals were divided into two groups (spanning two independent cultures of hepatocytes from separate donor preparations (Hu778: ToxCast plates 1 and 2; Hu776: ToxCast plates 3 and 4). Each preparation of human hepatocyte cultures was treated with respective vehicle control, medium only control, set of six positive controls/reference chemicals for the five hepatic receptor pathways, and a subset of eight of the ToxCast chemicals (indoxacarb, pyrithiobac-sodium, norflurazon, cyhalofop-butyl, methomyl, thiram, acetochlor, and propiconazole). These replicate data, coupled with internal replicates designed within the blinded ToxCast chemical library, provided additional data to evaluate interindividual differences between hepatocyte preparations and their potential impact on chemical profiles.Cell morphology and integrity were evaluated using phase-contrast microscopy as an indicator of hepatocyte cell health (Tyson & Green, 1987). Cultures for each treatment group (i.e., media, vehicle [0.2% DMSO], positive control inducers [multiple concentrations], and the ToxCast chemicals [multiple concentrations]) were observed and cell morphology was assessed relative to vehicle control cultures at each harvest time point (0, 6, 24, or 48 h). […] Images were evaluated at the conclusion of the study to assess changes in cell integrity and account for the effects of chemical exposure on uncharacteristic changes in concentration-dependent gene expression profiles. The results from these determinations of apparent cytotoxicity were annotated (yes/no) alongside the corresponding qNPA data for reference.At the conclusion of each treatment period, hepatocyte cultures (96-well) were washed with 1 volume of HBSS, lysed by addition of 25 ul ArrayPlate lysis buffer (HTG, Tucson, AZ), and 70 ul/well of Denaturation Oil, denatured by incubation at 95C for 10 min, and frozen at approximately -70C until analysis by nuclease protection assay (qNPA) (Roberts et al., 2007). For qNPA analysis, cell lysates were thawed at 50C for approximately 30 min, qNPA probes were added, and samples were incubated at 95C for 10 min to begin the detection process by denaturing the target RNA, dissociating the duplexes and secondary structure hybridization. At the conclusion of the hybridization period, S1 nuclease reagent was added to each sample to digest all nonprotected nucleotides at 50C for 60-90 min. […]
# Chain of Cytochrome P450 2C19 (Homo sapiens) (P33261 whole entry, looked up): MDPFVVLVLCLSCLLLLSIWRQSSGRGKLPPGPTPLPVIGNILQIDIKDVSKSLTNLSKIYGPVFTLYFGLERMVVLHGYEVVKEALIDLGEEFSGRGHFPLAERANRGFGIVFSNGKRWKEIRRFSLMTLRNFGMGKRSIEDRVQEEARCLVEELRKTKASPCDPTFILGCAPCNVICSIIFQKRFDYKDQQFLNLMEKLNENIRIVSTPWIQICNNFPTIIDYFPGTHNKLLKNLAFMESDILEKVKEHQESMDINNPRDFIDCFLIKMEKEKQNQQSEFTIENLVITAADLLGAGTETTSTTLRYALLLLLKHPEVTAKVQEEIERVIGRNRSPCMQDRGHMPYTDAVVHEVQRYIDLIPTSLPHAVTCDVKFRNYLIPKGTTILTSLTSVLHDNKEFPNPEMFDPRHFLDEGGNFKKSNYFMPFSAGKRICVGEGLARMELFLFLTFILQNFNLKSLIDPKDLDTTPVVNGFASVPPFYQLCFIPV
row,SMILES,outcome
1,CCc1ccc(C(=O)NN(C(=O)c2cc(C)cc(C)c2)C(C)(C)C)cc1,inactive
2,Cc1cc(C)nc(NC(=O)NS(=O)(=O)c2ccccc2C(=O)OC2COC2)n1,inactive
3,CCOc1nc(NC)nc(NC(=O)NS(=O)(=O)c2ccccc2C(=O)OC)n1,inactive
4,CC[C@H](C)[C@H]1O[C@]2(C=C[C@@H]1C)C[C@@H]1C[C@@H](C/C=C(\C)[C@@H](O[C@H]3C[C@H](OC)[C@@H](O[C@H]4C[C@H](OC)[C@@H](O)[C@H](C)O4)[C@H](C)O3)[C@@H](C)/C=C/C=C3\CO[C@@H]4[C@H](O)C(C)=C[C@@H](C(=O)O1)[C@]34O)O2 (tested in a mixture with another compound),inactive
5,COC(=O)c1ccccc1CS(=O)(=O)NC(=O)Nc1nc(OC)cc(OC)n1,inactive
6,Cc1[nH]c(=O)n(C(C)(C)C)c(=O)c1Cl,inactive
7,[2H]C1([2H])[n+]2ccccc2-c2cccc[n+]2C1([2H])[2H],inactive
8,CC(C)OC(=O)Nc1cccc(Cl)c1,inactive
9,O=[N+]([O-])/N=C1\NCCN1Cc1ccc(Cl)nc1,inactive
10,N#CN,inactive
11,COC(=O)c1ccccc1S(=O)(=O)NC(=O)Nc1nc(C)nc(OC)n1,inactive
12,CCC(C)(NC(=O)c1cc(Cl)c(C)c(Cl)c1)C(=O)CCl (centres undefined),inactive
13,CCN(CC)C(=O)SCc1ccc(Cl)cc1,inactive
14,COP(=O)(OC)OC=C(Cl)Cl,inactive
15,OCCOc1ccccc1,inactive
16,COc1cc(OC)nc(NC(=O)NS(=O)(=O)c2cc(NC=O)ccc2C(=O)N(C)C)n1,inactive
17,CC(C)(C)C(O)C(Oc1ccc(Cl)cc1)n1cncn1 (centres undefined),inactive
18,O=S(=O)(O)C(F)(F)C(F)(F)C(F)(F)C(F)(F)C(F)(F)C(F)(F)C(F)(F)C(F)(F)F,inactive
19,COC(=O)c1ccccc1S(=O)(=O)NC(=O)N(C)c1nc(C)nc(OC)n1,inactive
20,Oc1ccc(Cl)cc1Cc1ccccc1,inactive
21,CNC(=O)CSP(=S)(OC)OC,inactive
22,O=C(O)COc1ccc(Cl)cc1Cl,inactive
23,ClC1C(Cl)C(Cl)C(Cl)C(Cl)C1Cl (centres undefined),inactive
24,CC1(C)C(C=C(Cl)Cl)C1C(=O)OC(C#N)c1ccc(F)c(Oc2ccccc2)c1 (centres undefined),inactive
25,Clc1ccccc1-c1nnc(-c2ccccc2Cl)nn1,inactive
26,CNC(=O)Oc1cccc(N=CN(C)C)c1,inactive
27,O=S1OCC2C(CO1)C1(Cl)C(Cl)=C(Cl)C2(Cl)C1(Cl)Cl (centres undefined),inactive
28,CCS(=O)(=O)c1cccnc1S(=O)(=O)NC(=O)Nc1nc(OC)cc(OC)n1,inactive
29,O=C(O)CCCOc1ccc(Cl)cc1Cl,inactive
